Measurements published in ChEMBL document CHEMBL1157539, “Thousands of chemical starting points for antimalarial lead identification” (Nature, 2010).

Assays:
Format in all cases: functional
Plasmodium falciparum [1] = assay: GSK_TCMDC: Inhibition of Plasmodium falciparum 3D7 in whole red blood cells, using parasite LDH activity as an index of growth. Test compounds present at 2uM
Plasmodium falciparum [2] = assay: GSK_TCMDC: Inhibition of Plasmodium falciparum Dd2 in whole red blood cells, using parasite LDH activity as an index of growth. Test compounds present at 2uM
HepG2 = assay: GSK_TCMDC: Percent inhibition of human HepG2 cell line. Test compounds present at 10uM.

Row | Compound | Inhibition (Plasmodium falciparum [1]) [%] | Inhibition (Plasmodium falciparum [2]) [%] | Inhibition (HepG2) [%]
1 | COc1ccc(C(=O)Nc2ccc(-c3nc4cc(C)ccc4[nH]3)cc2)cc1OC | 100 | 38 | 70
2 | Nn1c(=O)oc2ccc(Cl)cc2c1=O | 97 | 96 | 4
3 | O=C(Nc1ccc(OCc2ccccc2)cc1)c1nc2ccccc2nc1Cl | 96 | 95 | 48
4 | CC(C)(C)c1ccc(CNC(=O)c2cc(CNC3CCNCC3)ccc2O)cc1 | 96 | 8 | 6
5 | O=C(Nc1ccc2c(c1)CCC2)c1cccc(CN2CCCN(Cc3cccc(O)c3)CC2)c1.O=C(O)C(F)(F)F | 91 | 20 | 10
6 | Cc1ccccc1-c1cc(=O)c2cc(NC(=O)c3cccs3)ccc2o1 | 96 | 95 | 22
7 | COc1ccc(-c2cnc3ccc(NCc4ccc(S(N)(=O)=O)cc4)nn23)cc1 | 96 | 99 | 19
8 | CCNc1cc(C(=O)N[C@@H](Cc2ccccc2)[C@H](O)CNCc2cccc(OC)c2)c(OC)c(N2CCCCS2(=O)=O)c1 | 97 | 96 | 11
9 | C=CCn1c(Sc2ccc(C#N)c([N+](=O)[O-])c2)nnc1-c1cc(OC)cc(OC)c1 | 96 | 84 | 12
10 | COc1ccc2nc(-c3ccccc3)cc(NCCCNc3cc(-c4ccccc4)nc4ccc(OC)cc34)c2c1.Cl | 99 | 99 | 100
11 | CS(=O)(=O)NCCCNCc1cccc(-c2cccc(-c3nc4cc(C(F)(F)F)ccc4[nH]3)c2)c1.O=C(O)C(F)(F)F | 99 | 100 | 17
12 | Cc1cc(NC(=O)c2cccs2)ccc1OC1CCN(Cc2ccccc2)CC1.O=C(O)C(F)(F)F | 95 | 91 | 10
13 | CCCCCCCc1c(C)nc2cccc(OC)c2c1O | 95 | 47 | 43
14 | CC(=O)c1c(Cc2cccc(C(F)(F)F)c2)c[nH]c1C | 94 | 92 | 6
15 | CCCCCCCCN1CCN(CCCCCCNc2c3ccccc3nc3ccccc23)CC1.Cl | 100 | 100 | 100
16 | CCCCc1ccc(C(=O)Nc2ccc3nc(N4CCN(CC)CC4)cc(C)c3c2)cc1 | 91 | 13 | 32
17 | Cc1cc(-c2ccc(NC(=O)N3CCc4cc(Cl)c(N5CCN(C)CC5)cc43)cc2)ccc1C#N | 100 | 83 | 100
18 | Cl.N#Cc1ccc2c(c1)CN(CCC1CCC(NC(=O)c3cc4cc(OC(F)(F)F)ccc4[nH]3)CC1)CC2 (stereo not drawn) | 100 | 19 | 4
19 | O=C(O)C(F)(F)F.Oc1ccc(CCNc2nc(NCc3ccccc3-c3ccc(F)cc3)nc(N3CCNCC3)n2)cc1 | 92 | 24 | 15
20 | O=C(Nc1cccc(CN2CCCN(Cc3ccc4c(c3)OCO4)CC2)c1)c1ccc2ccccc2c1.O=C(O)C(F)(F)F | 86 | 14 | 7
21 | O=C(Nc1ccccc1)N(Cc1ccc(-c2ccc(CNCc3ccc4c(c3)OCO4)cc2)cc1)C1CCN(Cc2ccccc2)CC1.O=C(O)C(F)(F)F | 98 | 41 | 21

Row | Compound | Inhibition (Plasmodium falciparum [1]) [%] | Inhibition (Plasmodium falciparum [2]) [%] | Inhibition (HepG2) [%]
22 | CCN(CCCN1CCCCC1)c1cc(C)nc(Nc2ccc(Cl)cc2C)n1.O=C(O)C(F)(F)F | 95 | 46 | 44
23 | Cc1cc(N[C@@H](Cc2ccccc2)C(=O)Nc2ccccc2)nc(NCC2CCCCC2)n1.O=C(O)C(F)(F)F | 98 | 55 | 12
24 | CC(C)(CNCc1cccc(Oc2ccccc2)c1)c1nc(-c2ccnc(N)n2)c(-c2ccc(Cl)c(O)c2)[nH]1.Cl | 97 | 99 | 28
25 | COc1ccc(-c2ccc(Nc3cccc(S(=O)(=O)CCN4CCC(CCN(C)C)CC4)c3)nc2)cn1 | 100 | 9 | 44
26 | O=C(Nc1ccc2ccccc2c1)N(CCCn1ccnc1)Cc1csc(-c2ccc(CNCc3ccccc3)cc2)n1.O=C(O)C(F)(F)F | 99 | 53 | 10
27 | CN(C)CCOc1cc(NC(=O)Nc2ccc(-c3ccncc3)c(C(F)(F)F)c2)ccc1Cl | 100 | 79 | 36
28 | COc1ccccc1NC(=O)Nc1cccc(-c2ccc(-c3nc4cccc(C)c4[nH]3)s2)c1 | 100 | 46 | 19
29 | O=C(/C=C/c1ccc([N+](=O)[O-])cc1)N1CCC(NS(=O)(=O)c2ccc(Br)cc2)CC1 | 93 | 5 | 0
30 | O=C(O)C(F)(F)F.c1ccc(CNCc2cccc(-c3ccc(-c4nc5ccccc5[nH]4)cc3)c2)cc1 | 97 | 39 | 10
31 | O=c1cc(NCCCNC(c2ccccc2)c2ccc(Cl)c(Cl)c2)[nH]c2ccccc12 (stereo not drawn) | 89 | 94 | 13
32 | O=C(Nc1ccc(OC2CCN(Cc3ccc(F)cc3)C2)c(Cl)c1)c1ccsc1.O=C(O)C(F)(F)F (stereo not drawn) | 98 | 95 | 26
33 | Fc1cccc(Cn2ncc3cc(Nc4ncnc5sc(C#Cc6ncc[nH]6)cc45)ccc32)c1 | 100 | 30 | 31
34 | Nc1nc(N)c2c(ccc3nn(C4CCCC4)cc32)n1 | 97 | 3 | 44
35 | Cn1cncc1CCCN(Cc1ccc(-c2ccc(C(F)(F)F)cc2)cc1)C(=O)Cn1c(CCc2cccc(F)c2F)cc(=O)c2cccnc21 | 85 | 59 | 17
36 | Cc1n[nH]c2cc(F)c(-c3cc(OC[C@@H](N)Cc4ccccc4)cnc3-c3ccoc3)cc12.O=C(O)C(F)(F)F | 95 | 15 | 22
37 | FC(F)(F)c1ccc2[nH]ccc(=NN=Cc3ccccc3)c2c1 | 92 | 2 | 7
38 | Cc1cc(-c2ccc(O)c(CNC3CCCCC3)c2)cnc1N | 100 | 100 | 27
39 | CCNC1=NC2=C(CC(C(C)(C)C)CC2)C2(CCC(C(C)(C)C)CC2)S1.Cl (stereo not drawn) | 99 | 99 | 40
40 | COc1ccc(CN(C)CCOc2ccc(NC(=O)c3cccc4c(=O)c5cc(SC)ccc5[nH]c34)cc2)cc1OC | 96 | 98 | 67
41 | CC1(C)NC(N)=NC(=N)N1OCOc1cc(Cl)c(Cl)cc1Cl.Cl | 96 | 98 | 66
42 | O=C(NCCCc1ccccc1)c1csc(C2CCCN(C(=O)c3ccc(O)c(-c4cccc5ccccc45)c3)C2)n1 (stereo not drawn) | 97 | 98 | 3

Row | Compound | Inhibition (Plasmodium falciparum [1]) [%] | Inhibition (Plasmodium falciparum [2]) [%] | Inhibition (HepG2) [%]
43 | Cl.c1ccc(Oc2ccc(Nc3ccnc4cc(-c5ccc(CN6CCNCC6)o5)ccc34)cc2)nc1 | 100 | 99 | 7
44 | Clc1ccc(-c2ccc(CNCCCN3CCCC3)cc2)cc1 | 91 | 21 | 47
45 | CCCCC([C@@H](Cc1ccc2ccccc2c1)C(=O)N[C@H](C(=O)NC)C(C)(C)C)N(O)C=O (stereo partly drawn) | 100 | 97 | 0
46 | COc1cc(C(=O)Nc2nc3ccccc3[nH]2)ccc1OCC(=O)Nc1cccc(C(F)(F)F)c1 | 100 | 33 | 33
47 | CCN(CC)CCN(CCN(CC)CC)c1ccc(-c2nc3cc(Cl)c(Cl)cc3[nH]2)cc1 | 100 | 97 | 9
48 | O=C(Nc1ccc(-c2cccc(-c3nc4cc(C(F)(F)F)ccc4[nH]3)c2)cc1)c1ccoc1 | 96 | 13 | 52
49 | O=C(O)/C=C\C(=O)O.O=c1c2sc(-c3ccc(Cl)cc3)cc2ncn1Cc1ccc(OCCN2CCCC2)c2ccccc12 | 100 | 81 | 38
50 | CCC(C)CN1CCCN(c2ccc(NC(=O)c3cccs3)cc2)CC1.O=C(O)C(F)(F)F (stereo not drawn) | 91 | 95 | 4
51 | Nc1nccc2ccc(-c3ccc(OCc4ccccc4)cc3)cc12.O=C(O)C(F)(F)F | 100 | 67 | 40
52 | O=C(NC(Nc1ccc([N+](=O)[O-])cc1)C(Cl)(Cl)Cl)c1ccc(Cl)cc1 (stereo not drawn) | 98 | 94 | 21
53 | CCN(CCCN1CCCCC1)c1cc(C)nc(Nc2ccc(Oc3ccccc3)cc2)n1.O=C(O)C(F)(F)F | 100 | 99 | 50
54 | Cc1ccc2c(=NN=Cc3cccc(F)c3)cc(C)[nH]c2c1 | 96 | 66 | 34
55 | CC(C)NCc1ccc(-c2ccc(NC(=O)c3ccc(C#N)cc3)cc2)cc1.O=C(O)C(F)(F)F | 90 | 0 | 23
56 | CC(C#N)Cc1ccc(-c2cnc(N)c3cc(-c4ccnc(N)n4)ccc23)cc1 (stereo not drawn) | 96 | 62 | 56
57 | COc1ccc(-c2ccc(CNCc3ccsc3)cc2)cc1S(=O)(=O)NCCN1CCCC1.O=C(O)C(F)(F)F | 94 | 30 | 22
58 | CC(C)COc1ccc(Cl)cc1Cc1ccc(-c2nc3ccc(C(F)(F)F)cc3[nH]2)o1 | 97 | 51 | 14
59 | Cl.Clc1ccc(OCCC2CCN(CCCCCCCN3CCC(CCOc4ccc(Cl)c(Cl)c4)CC3)CC2)cc1Cl | 99 | 82 | 100
60 | Cc1ccc([N+](=O)[O-])cc1NC(=O)N(CC(O)c1ccccc1)C1CCCCC1 (stereo not drawn) | 100 | 98 | 11
61 | CCC(COCc1ccc(Cl)cc1)N(C)CCN(C)C(CC)COCc1ccc(Cl)cc1.Cl (stereo not drawn) | 95 | 78 | 89
